Assay outcomes from PubChem BioAssay.
Rango dissoc inh = prevents RanGTP from dissociating the Rango-importin beta complex. AID 540253. Potency, µM (series often up to 46.1 µM), without a hit: at the top dose activity change, negative = inhibition. Biochemical FRET Rango-importin beta, RanGTP-induced dissociation. hit rate 0.071% among 340,000. O95149+P62826; calls by dose curve; note: % of control where 0% means no effect; nearly all actives have a fitted effect of over 45% in size
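Recombinant Rango FRET biosensor (EYFP–snurportin 1 IBB–cerulean CFP10) at 0.1 uM premixed with 0.25 uM importin beta in PBS, 1 mM DTT, 0.02% Tween-20, 0.1% BSA. Compound added 5 min; RanGTP-RCC1 (0.6 uM Ran, 2 mM GTP, 0.2 uM RCC1) then triggers release, read at 45 min.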
Rango-impB inh = inhibitors of Rango-importin beta complex formation. AID 540263. Rango CFP/YFP FRET sensor + importin beta, 45 min. Potency, µM (highest dose often 92.2 µM), without a hit: at the highest dose inhibition of complex formation. hit rate 0.031% among 340,000; calls by dose curve;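 note: 0% = DMSO wells and 100% = buffer wells lacking importin beta; nearly all actives have a fitted effect of over 15% in size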
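Inhibition scored from the CFP 486 nm/YFP 530 nm FRET ratio 45 min after adding 0.125 microM importin beta to 50 nM Rango biosensor preincubated 5 min with compound (room temperature, PBS with DTT, Tween-20, BSA). No-importin wells as positive control.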
PKM2 act = PKM2 (human) enzyme activation; P14618; purified PKM2, Kinase-Glo ATP luminescence, activation; response scale: 0% is enzyme alone, no compound; Potency, µM (series often up to 57.5 µM), for inactives: at the top dose activation, hits mostly activators; hit rate 0.34% among 260,000; AID 1631; note: % is set by controls: 0 for no effect and ±100 for the full control effect; nearly all actives have a fitted effect of over 55% in size
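Kinase-Glo luminescence reports ATP generated from ADP (0.1 mM) and PEP (0.5 mM) by purified hPK-M2 after 1 h at room temperature, pH 7.2 imidazole buffer; intermediate enzyme activity allows detecting inhibitors and activators.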
PGK inhibitor = blocks T. brucei phosphoglycerate kinase. P07378. PGK/GAPDH coupled, Kinase-Glo luminescence, 60 min. Potency, µM (titrated, usually from 57.5 µM), for inactives: at the highest dose activity change, negative = inhibition, hits mostly inhibitors. hit rate 0.043% among 380,000; note: % is set by controls: 0 for no effect and ±100 for the full control effect; nearly all actives have a fitted effect of over 60% in size
Target sequence (P07378 whole entry, looked up): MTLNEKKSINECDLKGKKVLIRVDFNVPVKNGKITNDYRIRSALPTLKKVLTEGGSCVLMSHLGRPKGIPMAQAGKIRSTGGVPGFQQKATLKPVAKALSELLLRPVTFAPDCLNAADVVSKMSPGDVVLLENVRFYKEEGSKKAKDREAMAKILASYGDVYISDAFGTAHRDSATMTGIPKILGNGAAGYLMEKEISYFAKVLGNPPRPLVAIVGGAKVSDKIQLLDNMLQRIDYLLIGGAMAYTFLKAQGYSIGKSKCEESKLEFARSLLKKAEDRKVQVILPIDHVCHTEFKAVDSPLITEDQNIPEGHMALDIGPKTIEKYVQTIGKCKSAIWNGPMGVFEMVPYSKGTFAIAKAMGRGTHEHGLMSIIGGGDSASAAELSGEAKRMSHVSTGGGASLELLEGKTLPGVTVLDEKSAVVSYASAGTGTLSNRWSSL
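Luminescent ATP detection (Kinase-Glo Plus) follows a 60-minute room-temperature incubation, with wells lacking PGK as controls. Buffer: 100 mM TEA (pH 7.6), 5 mM MgCl2, 0.01% Tween-20. Coupling enzyme GAPDH (100 nM final) supplies unstable 1,3-BPG in-well.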
Tb PFK inh = T. brucei PFK enzyme inhibition; AID 485367; Potency, µM (series often up to 57.5 µM), without a hit: at the top dose activity, negative = inhibition, most hits filed as inhibitors; O15648; hit rate 0.17% among 330,000; T. brucei PFK, ADP-Glo luminescence;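 note: 0% = uninhibited 1x PFK enzyme wells and -100% = no-enzyme wells; nearly all actives have a fitted effect of over 60% in size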
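Compounds were pin-transferred as a titration series up to 57 uM into substrate buffer (0.5 mM F6P, 0.1 mM ATP, pH 8.0), then 1.25 nM PFK was added and reactions ran 45 min before ADP-Glo detection.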
ELG1 DNA repair = inhibitors of ELG1-dependent DNA repair in HEK293T cells | Potency, µM (doses to about 46.1 µM), for the others: top-dose activity change, negative = inhibition, hits mostly inhibitors | HEK293T ELG1-luciferase reporter, luminescence, 16 h; DNA damage induced by 5-fluorouridine | hit rate 2.3% among 330,000; note: % is set by controls: 0 for no effect and ±100 for the full control effect; nearly all actives have a fitted effect of over 55% in size
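Luminescence from the luciferase reporter, measured 30 min after ONE-Glo reagent at room temperature, was the read-out. Beforehand, 2,000 cells per well were exposed for 16 hr at 37 °C to 5-fluorouridine together with compound or vehicle.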
* hit, by the source's call; i = inactive; ? = inconclusive; · = no result shown; [ ] = remark or other dose. An excerpt weighted towards active compounds, which were near 2.4% of everything screened. Unless noted, calls come from the whole dose curve; as a rule, active = well fitted curve in the direction sought with a large enough effect; inconclusive = small, poorly fitted or top-dose-only effect, or another doubt; inactive = no such curve, though single readings can be large; an effect the other way counts as inactive or inconclusive. Potency is the fitted concentration of half-maximal effect.

SMILES	Rango dissoc inh	Rango-impB inh	PKM2 act	PGK inhibitor	Tb PFK inh	ELG1 DNA repair
CCOC(=O)CSc1nnc(-c2ccoc2C)n1-c1ccc(OCC)cc1	-10%	-3%	40µM*	-8%	-1%	0%
COc1cccc(-n2c([S-])c(C(=O)Nc3ccc(S(=O)(=O)N4CCOCC4)cc3)[n+]3cc(C(N)=O)ccc23)c1	-20%	?	-34%	4%	0%	7%
Cc1ccc(NC(=O)c2cc(C)nc3ccccc23)cc1	-13%	0%	-1%[11.5 µM]	-3%	1%	-8%
N#Cc1cc(-c2ccccc2)[nH]c1-c1nccc2ccccc12	-7%	?	3%	1%	1%	9.2µM*
C/C(=N\NC(=O)c1nnn(-c2nonc2N)c1CN1CCCCC1)c1ccccc1O	-10%	-1%	-1%	-2%	-8%	18µM*
CCOC(=O)c1cccc(NC(=O)CSc2nc3ccccc3c(=O)n2CC)c1	-13%	1%	7%	-2%	0%	-29%
CCCCNc1c(-c2ccc(-c3ccc(C(C)=O)cc3)c(OC)c2)nc2cnccn12	?	?	·	i	5%	9.2µM*
Cc1sc(NC(=O)c2cc(-c3ccccc3)nc3ccccc23)c(C(N)=O)c1C	4%	2%	-2%	-6%	-8%	5.8µM*
O=C(Nc1cccc(-c2nc3ccccc3s2)c1)c1cc(=O)c2ccccc2o1	-3%	0%	-4%	-4%	0%	9.2µM*
COc1ccccc1NC(=O)COC(=O)c1ccc2ccccc2n1	1%	14%	·	-8%	0%	-3%
COCCn1c(N/N=C(C)/C=C/c2ccccc2)nc2c1c(=O)[nH]c(=O)n2C	·	·	1%	·	-3%	4.6µM*
COc1ccc2cc(-c3[nH]ncc3CN3CCCN(c4ccccc4)CC3)ccc2c1	7%	-1%	-5%	-15%	-6%	11%
CCOC(=O)c1c(NC(=O)CSc2ncnc3ccccc23)sc(C)c1C	-17%	-4%	-17%	-7%	-7%	12µM*
Cc1ccc(C)c(N2CCN(C(=O)c3ccc4nc(-c5ccco5)c(-c5ccco5)nc4c3)CC2)c1	?	?	12%	-1%	-3%	?
O=C(Nc1ccccc1N1CCOCC1)c1cc(-c2ccco2)nc2ccccc12	14%	0%	3%	-5%	-11%	5.2µM*
Cc1[nH]nc2c1-c1nc3ccccc3nc1C(C)(C)C2	-14%	1%	1%	3%	-12%	9.2µM*
O=C(CSc1nnnn1-c1ccccc1)CC(=O)Nc1ccc(Cl)cc1	-12%	-3%	1%	0%	-4%	16µM*
Cc1ccc(C)c(CSc2c(C(C)C)cnc3c2c(=O)n(C)c(=O)n3C)c1	·	·	·	7%	·	·
CSc1nccc(-c2sc(SC)c(C#N)c2-c2ccccc2)n1	-9%	8%	6%	-1%	5%	4%
COc1c(OC)c(O)c2c(=O)c(O)c(-c3ccccc3)oc2c1OC	5%	3%	2%	-6%	0%	?
Brc1ccc2ncnc(NCc3ccccc3)c2c1	5%	0%	2%	-2%	2%	4.1µM*
Cn1c(=O)c2c(nc(NCc3ccccc3)n2CCCc2ccccc2)n(C)c1=O	?	3%	8%	6%	10%	?
COc1ccc2c(=O)c3c(=O)n(Cc4ccco4)c(-c4ccccc4)nc3oc2c1	-1%	1%	17%	1%	-4%	?
C[C@@H]1CN([C@H](C)CO)C(=O)CCCn2cc(nn2)CO[C@H]1CN(C)S(=O)(=O)c1ccccc1C#N	·	·	·	-1%	·	·
O=C(Nc1ccc(N2CCN(C(=O)c3ccccc3)CC2)c(Cl)c1)c1ccco1	-12%	0%	-3%	-8%	0%	12µM*
SMILES	Rango dissoc inh	Rango-impB inh	PKM2 act	PGK inhibitor	Tb PFK inh	ELG1 DNA repair
COc1ccc(-c2cc(C(=O)NC3=NCCS3)c3ccccc3n2)cc1OC	1%	0%	5%	i	1%	16µM*
Clc1cccc(C[n+]2cc(-c3ccccc3)n3c2CCC3)c1	-1%	-2%	-4%	-5%	?	-8%
CCCCCn1c(N2CCN(c3cccc(Cl)c3)CC2)nc2c1c(=O)[nH]c(=O)n2C	16%	?	1%	?	6%	23µM*
O=C(Cn1c2ccccc2c2nc3n(c(=O)c21)CCCS3)Nc1ccccc1	-18%	4%	·	i	0%	5.2µM*
COC(=O)CS(=O)(=O)c1nc2ccccc2nc1N1CCCCC1	·	·	·	i	·	·
CCCc1nc2ccccc2c(C(=O)OCC(=O)N2CCc3ccccc32)c1CC	-2%	0%	-10%	-5%	-5%	16µM*
COc1ccc(C(=O)NC(=S)Nc2ccc(CN3CCOCC3)cc2)cc1Br	-9%	-2%	-9%	-7%	2%	23µM*
COc1ccccc1C1=CC(=O)C[C@H](c2ccc(Cl)cc2)C1	0%	1%	·	-10%	2%	?
Cc1csc(NC(=O)CSc2nc(C)nc3c2c(=O)n(C)c(=O)n3C)n1	8%	2%	4%	-5%	-5%	21µM*
Cc1ccc2c(CC(=O)Nc3c(C(=O)c4ccc(F)cc4)oc4ccccc34)coc2c1C	·	·	·	5%	·	·
CCN(CCCCN1C(=O)c2ccccc2C1=O)c1ccc2c(c1)C(=O)N(C)C2=O	?	?	1%	·	-15%	16µM*
OCC[C@@H]1C[C@@H](O)[C@H](O)[C@]2(CCc3ccccc3O2)O1	4%	3%	1%	-3%	2%	-8%
CCCCNC(=O)c1ccc2c(c1)C(=O)N(Cc1ccncc1)C2=O	-2%	5%	·	-2%	0%	10%
CC(C)(CC1(C)NC(=O)NC1=O)OCc1ccccc1 (stereo not drawn)	-20%	0%	·	-8%	·	·
Cc1ccc(-c2csc3ncnc(NCCN4CCOCC4)c23)cc1	-4%	?	-2%	-6%	0%	?
CN(C)c1ccc(C(C(=O)NCC2CCCO2)N(C(=O)c2snc(C(N)=O)c2N)c2ccccc2)cc1 (stereo not drawn)	-13%	0%	·	0%	0%	?
Cc1ncc(CO)c(/C=N/NC(=O)c2cc(Br)ccc2O)c1O	?	?	-12%	-2%	5%	16µM*
OC(CN1CCN(c2ccc(C(F)(F)F)cn2)CC1)c1ccccc1 (stereo not drawn)	-1%	3%	·	-2%	-6%	?
Cn1c(=O)c2c(nc(NCC3CCCO3)n2C)n(C)c1=O (stereo not drawn)	22%	2%	-3%	7%	1%	2%
O=C(Nc1cccc(Cl)c1)c1nc[nH]c1C(=O)NCCCCNC(=O)c1[nH]cnc1C(=O)Nc1cccc(Cl)c1	1%	6%	·	-10%	0%	8%
Cc1ccc(Cn2ncc3c(N4CCN(Cc5ccc(Cl)cc5)CC4)ncnc32)cc1	-2%	-4%	26%	-9%	1%	5.8µM*
